Source: PubChem BioAssay AID1159580 (chemical genetic matrix, 2015)
In all, about 5,500 compounds went through this assay and about 2,000 (36%) were called active. Inconclusive results (about 18%) are left out. Cut-off read from the data, not from the text of the source: active = normalized growth mostly below about 0.91 (no sharp cut-off); inconclusive = no clear call, values can overlap the other calls; inactive = mostly above about 0.92. Some of the results follow.

Test: chemical genetic growth profiling, strain panel (AID 1159580);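 note: tested at 20 µM; growth read once vehicle control cultures reached saturation at 30 °C; 1 = growth at the plate median or of vehicle wells; lower values mean less growth of the strain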
Conditions: S. cerevisiae deletion strains, growth OD

Measured: normalized growth

O=C(NC(Cc1cc(=O)[nH]c2ccccc12)C(=O)O)c1ccc(Cl)cc1 (stereo unspecified)
inactive: locus YAL021C, strain ccr4, stronger effect = lower value 1.01 | locus YAL026C, strain drs2, stronger effect = lower value 1 | locus YAL030W, strain snc1, stronger effect = lower value 1 | locus YBL061C, strain skt5, stronger effect = lower value 1 | locus YBR009C, strain hhf1, stronger effect = lower value 1.01 | locus YBR023C, strain chs3, stronger effect = lower value 1.01 | locus YBR171W, strain sec66, stronger effect = lower value 0.992 | locus YBR231C, strain swc5, stronger effect = lower value 0.994 | locus YBR279W, strain paf1, stronger effect = lower value 0.997 | locus YCL011C, strain gbp2, stronger effect = lower value 1 | locus YCL016C, strain dcc1, stronger effect = lower value 0.994 | locus YCL061C, strain MRC1, stronger effect = lower value 0.994 | locus YCL069W, strain vba3, stronger effect = lower value 1 | locus YCR088W, strain abp1, stronger effect = lower value 0.994 | locus YDL005C, strain med2, stronger effect = lower value 1 | locus YDL040C, strain nat1, stronger effect = lower value 1 | locus YDR001C, strain nth1, stronger effect = lower value 0.997 | locus YDR069C, strain doa4, stronger effect = lower value 1 | locus YDR137W, strain rgp1, stronger effect = lower value 0.969 | locus YDR159W, strain sac3, stronger effect = lower value 1.01 | locus YDR195W, strain ref2 0.972 | locus YDR297W, strain sur2, stronger effect = lower value 1.01 | locus YDR334W, strain swr1, stronger effect = lower value 1.02 | locus YDR335W, strain msn5, stronger effect = lower value 1 | locus YDR392W, strain spt3, stronger effect = lower value 1.03 | locus YEL003W, strain gim4, stronger effect = lower value 0.998 | locus YEL037C, strain rad23, stronger effect = lower value 0.982 | locus YEL061C, strain CIN8 (second series), stronger effect = lower value 1 | locus YER015W, strain faa2, stronger effect = lower value 1.01 | locus YER016W, strain bim1, stronger effect = lower value 1 | locus YER111C, strain swi4, stronger effect = lower value 0.999 | locus YER155C, strain BEM2 (second series), stronger effect = lower value 1 | locus YFR010W, strain ubp6, stronger effect = lower value 0.995 | locus YGL167C, strain pmr1, stronger effect = lower value 1.01 | locus YGL173C, strain kem1, stronger effect = lower value 1.01 | locus YGL227W, strain vid30, stronger effect = lower value 1 | locus YGL240W, strain doc1, stronger effect = lower value 0.998 | locus YGL253W, strain hxk2, stronger effect = lower value 1 | locus YHR013C, strain ard1, stronger effect = lower value 1 | locus YHR027C, strain rpn1, stronger effect = lower value 0.996 | locus YHR030C, strain SLT2, stronger effect = lower value 0.993 | locus YHR079C, strain IRE1, stronger effect = lower value 0.99 | locus YHR142W, strain chs7, stronger effect = lower value 0.986 | locus YJL092W, strain hpr5, stronger effect = lower value 0.998 | locus YJL095W, strain BCK1 (second series), stronger effect = lower value 0.997 | locus YJL095W, strain BCK1, stronger effect = lower value 0.988 | locus YJL115W, strain asf1, stronger effect = lower value 1 | locus YJL129C, strain trk1, stronger effect = lower value 1 | locus YJL154C, strain vps35, stronger effect = lower value 1 | locus YJL164C, strain tpk1, stronger effect = lower value 1 | locus YJL166W, strain qcr8, stronger effect = lower value 0.995 | locus YJR066W, strain TOR1, stronger effect = lower value 0.913 | locus YKL160W, strain elf1, stronger effect = lower value 0.998 | locus YKR026C, strain gcn3, stronger effect = lower value 0.994 | locus YKR091W, strain srl3, stronger effect = lower value 1 | locus YLL001W, strain dnm1, stronger effect = lower value 0.997 | locus YLL026W, stronger effect = lower value 1 | locus YLL041C, strain sdh2, stronger effect = lower value 0.997 | locus YLR027C, strain aat2, stronger effect = lower value 0.994 | locus YLR113W, strain HOG1, stronger effect = lower value 0.995 | locus YLR221C, strain rsa3, stronger effect = lower value 0.999 | locus YLR258W, strain gsy2, stronger effect = lower value 1 | locus YLR262C, strain YPT6 (second series), stronger effect = lower value 1 | locus YLR320W, strain mms22, stronger effect = lower value 0.996 | locus YLR342W, strain FKS1, stronger effect = lower value 0.991 | locus YLR357W, strain rsc2, stronger effect = lower value 0.993 | locus YLR370C, strain arc18, stronger effect = lower value 1 | locus YLR384C, strain iki3, stronger effect = lower value 0.998 | locus YML120C, strain ndi1, stronger effect = lower value 1 | locus YMR058W, strain fet3, stronger effect = lower value 1.01 | locus YMR125W, strain sto1, stronger effect = lower value 1.01 | locus YMR129W, stronger effect = lower value 0.983 | locus YMR205C, strain PFK2, stronger effect = lower value 0.997 | locus YMR231W, strain pep5, stronger effect = lower value 1.01 | locus YNL071W, strain lat1, stronger effect = lower value 1.01 | locus YNL183C, strain NPR1, stronger effect = lower value 0.934 | locus YNL209W, strain ssb2, stronger effect = lower value 1 | locus YNL248C, strain rpa49, stronger effect = lower value 0.994 | locus YNL322C, strain KRE1 (second series), stronger effect = lower value 0.992 | locus YNR049C, strain mso1, stronger effect = lower value 0.986 | locus YOR001W, strain rrp6, stronger effect = lower value 0.988 | locus YOR070C, strain gyp1, stronger effect = lower value 1.01 | locus YOR080W, strain dia2, stronger effect = lower value 0.998 | locus YOR083W, strain WHI5, stronger effect = lower value 1 | locus YOR106W, strain vam3, stronger effect = lower value 0.993 | locus YOR231W, strain MKK1, stronger effect = lower value 0.988 | locus YOR265W, strain rbl2, stronger effect = lower value 1 | locus YOR270C, strain vph1, stronger effect = lower value 1.03 | locus YOR290C, strain snf2, stronger effect = lower value 1.01 | locus YPL051W, strain arl3, stronger effect = lower value 1.01 | locus YPL078C, strain atp4, stronger effect = lower value 0.999 | locus YPL106C, strain sse1, stronger effect = lower value 1.01 | locus YPL240C, strain hsp82, stronger effect = lower value 0.982 | locus YPL256C, strain CLN2, stronger effect = lower value 1.01

Brc1c(NC2=NCCN2)ccc2nccnc12
inactive: locus YAL040C, strain CLN3, stronger effect = lower value 1.01 | locus YCL061C, strain MRC1 (second series), stronger effect = lower value 1 | locus YDR363W, strain ESC2, stronger effect = lower value 1 | locus YER002W, strain NOP16, stronger effect = lower value 1.01 | locus YGR229C, strain SMI1, stronger effect = lower value 1.01 | locus YMR307W, strain GAS1, stronger effect = lower value 0.994 | locus YNL175C, strain NOP13, stronger effect = lower value 0.989 | locus YNL197C, strain WHI3, stronger effect = lower value 0.981 | locus YNL224C, strain SQS1, stronger effect = lower value 0.994 | locus YNL322C, strain KRE1, stronger effect = lower value 1 | locus YOR083W, strain WHI5 (second series), stronger effect = lower value 1 | locus YPL241C, strain CIN2, stronger effect = lower value 1
